Results reported in PubChem BioAssay (NCATS).
Results filed as inconclusive are left out. Unmarked numbers belong to inactive results. Activity calls are given as the source filed them. The call rests on the fitted dose curve; in most records, active means well fitted cell-killing curve with a large enough effect; inconclusive means small, poorly fitted or top-dose-only effect, or effect the other way; inactive means no such curve, though single readings can be large or run the other way. Residues, ends and D or L forms follow the SMILES beside them. *: point of attachment. Cbz = O=C(OCc1ccccc1)*

experiment: Quantitative High-Throughput drug screen in 47 multiple myeloma cell lines against the NCATS MIPE library collection: ARP1_JJKsccF8 cell viability assay (AID 1918928; further: nearly all actives have a fitted effect of over 40% in size); conditions: ARP1 myeloma cells viability, CellTiter-Glo ATP, 48 h; series mostly up to 45.8 µM; viability: at the top concentration
Source text: PI: Beverly A. Mock Ph.D.
Laboratory of Cancer Biology and Genetics,
Center for Cancer Research, National Cancer Institute,
National Institute of Health, Bethesda, Maryland
Drug resistance and disease progression are common in multiple myeloma (MM) patients, underscoring the need for new therapeutic combinations. […] We hypothesized that effective combinations would reduce MYC expression and enhance p16 activity. […] These preclinical data identify potentially useful drug combinations for evaluation in drug-resistant MM and reveal potential mechanisms of combined drug sensitivity.
Described herein is the primary MIPE qHTS used to cherrypick compounds. Validated compounds were then further tested for potential synergistic activiy.
[1] Peat TJ, Gaikwad SM, Dubois W, Gyabaah-Kessie N, Zhang S, Gorjifard S, Phyo Z, Andres M, Hughitt VK, Simpson RM, Miller MA, Girvin AT, Taylor A, Williams D, D'Antonio N, Zhang Y, Rajagopalan A, Flietner E, Wilson K, Zhang X, Shinn P, Klumpp-Thomas C, McKnight C, Itkin Z, Chen L, Kazandijian D, Zhang J, Michalowski AM, Simmons JK, Keats J, Thomas CJ, Mock BA. Drug combinations identified by high-throughput screening promote cell cycle transition and upregulate Smad pathways in myeloma. Cancer Lett. 2023 Aug 1;568:216284. doi: 10.1016/j.canlet.2023.216284. Epub 2023 Jun 24. PMID: 37356470; PMCID: PMC10408729.
SEQUENCE No. (e.g., 1, 2, 3, etc.); […] (e.g., Cells, Incubation, Reagent, etc.); VALUE and DESCRIPTION.
1; Cells; 5 uL; white, solid bottom 1536-well Greiner assay plate.
2; Compounds; 23 nL; Kalypsis pin tool (Wako USA) equipped with a 1536-well pin head to transfer to the assay plates.
3; Incubation; 48 hours; 37C incubation.
4; Reagent;5uL; CellTiter Glo (Promega).
5; Detector; 425V; Luminescence; Viewlux PerkinElmer.
NOTES (numbers refer to Sequence numbers above)
1. The cell-based screening methods employed in this study were like those previously published. Briefly, the corresponding myeloma cell lines were screened in 1,536-well plates with 500 cells, 5-uL per well for inhibition of cell viability (assessed by measuring ATP levels with CellTiterGlo).
2. NCATS MIPE 4.0 library of approved and investigational drugs were added using the Kalypsis pin tool. Wells treated with DMSO only for 100% viability and media only cells for 0% viability were used as controls.
3. The assay plates were covered and incubated for 48 hours in a 37C, 5% CO2 incubator with controlled humidity.
4. After 48 hours, CellTilter-GloTM luminescent substrate mix (Promega) reagent was added to the assay plate and plates we incubated for 5 min at room temperature.
5. Signal was measured as median relative luminescence units on a ViewLux (PerkinElmer) multiplate reader.
[1] Heske CM, Davis MI, Baumgart JT, Wilson K, Gormally MV, Chen L, Zhang X, Ceribelli M, Duveau DY, Guha R, Ferrer M, Arnaldez FI, Ji J, Tran HL, Zhang Y, Mendoza A, Helman LJ, Thomas CJ. Matrix Screen Identifies Synergistic Combination of PARP Inhibitors and Nicotinamide Phosphoribosyltransferase (NAMPT) Inhibitors in Ewing Sarcoma. Clin Cancer Res. 2017 Dec 1;23(23):7301-7311. doi: 10.1158/1078-0432.CCR-17-1121. Epub 2017 Sep 12. PMID: 28899971; PMCID: PMC6636827.
Potency means the concentration at half of the fitted maximal effect.

Row | SMILES | viability | Potency
1 | C#C[C@]1(O)CC[C@@H]2[C@@H]3CCC4=CC(=O)CC[C@@H]4[C@H]3CC[C@@]21CC | 104% | –
2 | COc1ccc2c(c1OC)C(=O)OC2[C@H]1c2c(cc3c(c2OC)OCO3)CCN1C (stereo not given in full) | – | 0.0526 µM (active)
3 | NC(=O)c1ncn([C@@H]2O[C@H](CO)[C@@H](O)[C@@H]2O)c1O | – | 13.2 µM (active)
4 | CC(=O)[C@]1(O)Cc2c(O)c3c(c(O)c2[C@@H](O[C@H]2C[C@H](N)[C@@H](O)[C@H](C)O2)C1)C(=O)c1ccccc1C3=O | – | 0.264 µM (active)
5 | COc1cccc2c1C(=O)c1c(O)c3c(c(O)c1C2=O)C[C@@](O)(C(=O)CO)C[C@@H]3O[C@H]1C[C@H](N)[C@@H](O)[C@H](C)O1 | – | 0.469 µM (active)
6 | CN(C)c1ccc(C(=O)NCCCCCCC(=O)NO)cc1 | – | 0.743 µM (active)
7 | CC[C@H]1OC(=O)[C@H](C)[C@@H](O[C@H]2C[C@@](C)(OC)[C@@H](O)[C@H](C)O2)[C@H](C)[C@@H](O[C@@H]2O[C@H](C)C[C@H](N(C)C)[C@@H]2O)[C@](C)(OC)C[C@@H](C)C(=O)[C@H](C)[C@@H](O)[C@]1(C)O | 112% | –
8 | C#Cc1cccc(Nc2ncnc3cc(OCCOC)c(OCCO)cc23)c1 | – | 23.5 µM (active)
9 | CC(=O)ON=C1C(c2c(O)[nH]c3cc(Br)ccc23)=Nc2ccccc21 | – | 10.5 µM (active)
10 | C[C@](Cc1c[nH]c2ccccc12)(NC(=O)OC1C2CC3CC(C2)CC1C3)C(=O)NC[C@H](NC(=O)CCC(=O)O)c1ccccc1 (stereo not given in full) | 72.5% | –
11 | N[C@H]1CN(c2c(F)cc3c(=O)c(C(=O)O)cn(C4C[C@@H]4F)c3c2Cl)CC12CC2 (stereo not given in full) | 83.2% | –
12 | Nc1nc2c(c(=O)[nH]1)N(C=O)[C@H](CNc1ccc(C(=O)N[C@@H](CCC(=O)O)C(=O)O)cc1)CN2 | 116% | –
13 | Cn1cnc2c(F)c(Nc3ccc(Br)cc3F)c(C(=O)NOCCO)cc21 | 89.9% | –
14 | CN1CCCN(C(=O)c2cccc(-c3ccc(C=C4C(=O)Nc5ccc(Cl)cc54)o3)c2)CC1 | – | 16.6 µM (active)
15 | CN(C)CCN1C(=O)c2cccc3cc(N)cc(c23)C1=O | – | 20.9 µM (active)
16 | COc1ccnc2[nH]cc(C(=O)C(=O)N3CCN(C(=O)c4ccccc4)C[C@@H]3C)c12 | – | 16.6 µM (active)
17 | C[N+](C)([O-])CCNc1ccc(NCC[N+](C)(C)[O-])c2c1C(=O)c1c(O)ccc(O)c1C2=O | 103% | –
18 | CN(C)CC(=O)N1CCC(c2ccc(NC(=O)c3ncc(C#N)[nH]3)c(C3=CCCCC3)c2)CC1 | 96.9% | –
19 | CNC(=O)c1ccc(Nc2cc(Nc3ccccc3S(=O)(=O)C(C)C)c3cc[nH]c3n2)nc1 | – | 18.7 µM (active)
20 | COc1cc(C[C@@H](CO)[C@H](CO)Cc2ccc(O)c(OC)c2)ccc1O | 123% | –

Row | SMILES | viability | Potency
21 | C=CC(=O)Nc1cc(NC(=O)c2ccc(C)c(NC(=O)c3ccno3)c2)cc(C(F)(F)F)c1 | – | 16.6 µM (active)
22 | CCc1cnn2c(NCc3ccc[n+]([O-])c3)cc(N3CCCC[C@@H]3CCO)nc12 | – | 0.0264 µM (active)
23 | CCn1c(=O)c2c(nc(C=Cc3ccc(OC)c(OC)c3)n2C)n(CC)c1=O | 94.7% | –
24 | CCOc1cc2c(c(F)c1OCC)C(=N)N(CC(=O)c1cc(N3CCOCC3)c(OC)c(C(C)(C)C)c1)C2 | – | 18.7 µM (active)
25 | C[C@@H]1C(=O)O[C@H]2CC34[C@H]5C[C@@H](C(C)(C)C)C36[C@H](OC(=O)[C@@H]6O)O[C@@]4(C(=O)O5)[C@]21O (stereo not given in full) | 101% | –
26 | Nc1ccc(C(=O)Nc2cccc(-c3nc(N4CCOCC4)c4oc5ncccc5c4n3)c2)cn1 | – | 6.62 µM (active)
27 | CCCCOc1ccc(C(=O)Nc2ccc(F)cc2F)cc1 | 107% | –
28 | Cn1cc(-c2cnn3c(N)c(Br)c([C@H]4CCCNC4)nc23)cn1 | – | 3.32 µM (active)
29 | CC(C)C[C@@H](C=O)NC(=O)[C@H](CC(C)C)NC(=O)[C@H](CC(C)C)NC(=O)OCc1ccccc1 (Cbz-Leu-Leu-Leu-aldehyde) | – | 0.332 µM (active)
30 | COc1cc2c(cc1OC)[C@@H]1C(=O)c3ccc4c(c3O[C@@H]1CO2)C=CC(C)(C)O4 | – | 0.059 µM (active)
31 | CC(=O)N[C@@H]1[C@H](O[C@@H]2c3ccc(c(Cl)c3)Oc3cc4cc(c3O[C@H]3O[C@H](CO)[C@@H](O)[C@H](O)[C@H]3NC(=O)CCCCCCCC(C)C)Oc3ccc(cc3Cl)C[C@H]3NC(=O)[C@H](N)c5ccc(O)c(c5)Oc5cc(O)cc(c5)[C@H](NC3=O)C(=O)N[C@H]4C(=O)N[C@H]3C(=O)N[C@@H]2C(=O)N[C@@H](C(=O)O)c2cc(O)cc(O[C@H]4O[C@H](CO)[C@@H](O)[C@H](O)[C@H]4O)c2-c2cc3ccc2O)O[C@H](CO)[C@@H](O)[C@@H]1O | 99.5% | –
32 | C[C@@]12C(=O)OC(=O)[C@@]1(C)C1CCC2O1 | – | 0.833 µM (active)
33 | COc1ccc(C[C@@H](C)[C@@H](C)Cc2ccc(OC)c(OC)c2)cc1OC | – | 0.132 µM (active)
34 | C=CC(=O)N1CCc2ccc(-n3c(=O)ccc4cnc5ccc(-c6cnn(C)c6)cc5c43)cc21 | – | 1.05 µM (active)
35 | CN(C)CC[C@H](c1ccc(Cl)cc1)c1ccccn1 | 110% | –
36 | CC(=O)N1CCN(c2ccc(OCc3nn(C)c(C)c3-c3cccc4c(CCCOc5cccc6ccccc56)c(C(=O)O)n(Cc5cccnc5)c34)cc2)CC1 | – | 10.5 µM (active)
37 | Cc1ccc(O)c(C(CCN(C(C)C)C(C)C)c2ccccc2)c1 (stereo not given) | 98.7% | –
38 | O=C(CN1C(=O)C2(CCCC2)NC[C@H]1c1cc(F)cc(F)c1)Nc1ccc2c(c1)C[C@@]1(C2)C(=O)Nc2ncccc21 | 108% | –
39 | O=C(C=CC#Cc1cccc(NS(=O)(=O)c2ccccc2)c1)NO | – | 0.372 µM (active)
40 | O=c1c(O)c(-c2ccc(O)c(O)c2)oc2cc(O)ccc12 | – | 20.9 µM (active)
